In PubChem BioAssay AID602141 (Sanford-Burnham Center for Chemical Genomics, 2011):
Hit rate of the full screen: of about 360,000 compounds, about 1,300 (0.36%) were called active. Many of the other results were omitted from the sample, so actives are more common in it than they were. Values without a mark were called inactive.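 How the source made its calls: active means corrected activity change at or below -50% at 5 µM; inactive means the rest.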

assay: cytotoxicity in KKLEB CF airway cells, primary screen, cytotoxicity control for CF NF-kB inhibitor project, cell-based, uHTS, fluorescence assay plates (AID 602141); details: KKLEB CF airway cells viability, ATPlite luminescence, overnight; at 5 µM; stronger effect = lower value; cells stimulated with P. aeruginosa culture filtrate

SMILES | activity change (cytotoxicity)
COC(=O)c1cc(NC(=O)c2nn(C)c(=O)c3ccccc23)cc(C(=O)OC)c1 | -11.1%
Cc1ccnc(SCC(=O)Nc2cccc(S(=O)(=O)N3CCOCC3)c2)n1 | 7.3%
c1csc(CN2CCN(Cc3cccs3)C2c2cccs2)c1 | 0%
COC(=O)C1CCCCN1C(=O)c1ccc(OC2CCN(C(C)=O)CC2)c(OC)c1 (stereo unspecified) | 2.5%
O=C(NCc1cccnc1)c1nc(-c2cccs2)no1 | -11.3%
Cc1ccc2c(c1)N(C(=O)CCC(=O)N1CCc3ccccc3C1)CCO2 | -2.8%
Cc1cc(C)c2c(=O)n3c(nc2c1)C(CC(C)C)NC(=O)c1cc2ccccc2cc1-3 (stereo unspecified) | -9%
Cc1csc(NC(=O)CSc2ccc(-c3ccc(F)cc3)nn2)n1 | 8.5%
Clc1ccc(COn2c(-c3ccc(Cl)cc3Cl)nc3ncccc32)cc1 | 1.3%
CC(=O)Nc1ccc(SCC(=O)NC(=O)c2ccc(Cl)cc2)cc1 | 8%
CCCOc1ccc(C(=O)C(CCC(CNCC)C(=O)c2ccc(OCCC)cc2)CNCC)cc1 (stereo unspecified) | -58.6% (active)
CN(c1ccc2nc3ccccc3c(=O)n2n1)C1CCCCC1 | -54.1% (active)
CC(C)NC(=O)C1(C)CCCCCN1C(=O)c1ccc(-c2ccccc2)cc1 (stereo unspecified) | -2%
COc1cccc(OC)c1C(=O)Nc1ccc(Cc2ccncc2)cc1 | -3.9%
O=C(CSc1nc2nccnc2c(=O)n1Cc1cccs1)Nc1ccccc1F | -10.3%
CC(=O)Nc1ccc(S(=O)(=O)N2CCn3cccc3C2C)cc1 (stereo unspecified) | -3.5%
Cc1cnc(C(=O)Oc2cccc(Cl)c2Cl)cn1 | 14.6%
O=C(C1CCN(S(=O)(=O)c2ccc(Br)s2)CC1)N1CCN(C2CCCCC2)CC1 | 13.7%
CCCCC(=O)Nc1c2c(nn1-c1ccc([N+](=O)[O-])cc1)CS(=O)(=O)C2 | -15.2%
CC(=O)Nc1cccc(-c2cc(NC=O)c3ncc(-c4ccc(F)c(Cl)c4)n3c2)c1 | 0.8%
O=C(CCN1CCCCC1)N=Nc1c(O)[nH]c2ccccc12 | -4.3%
CC(C)C[C@H]1CN=C(Nc2ccccc2)N1CC1CCCCC1 | 3.3%
COCCNC(=O)C1(C)CCCN(Cc2cccc(F)c2)C1 (stereo unspecified) | 6.2%

SMILES | activity change (cytotoxicity)
C[C@H]1CN([C@@H](C)CO)C(=O)CCCn2cc(nn2)CO[C@@H]1CN(C)S(=O)(=O)c1cccc(C#N)c1 | 4.9%
COc1ccc(C)cc1NC(=O)CCCN1C(=O)NC(C)(C)C1=O | 9.3%
CC(=O)c1ccc(NC(=O)C(C)N(C)CC(=O)Nc2ccccc2Cl)cc1 (stereo unspecified) | -7%
CN(CC(=O)NNC(=O)CNC(=O)c1ccccc1Cl)S(=O)(=O)c1ccc(Cl)cc1 | -61.3% (active)
O=C(Nc1ccncc1)c1c(F)cccc1F | -51.3% (active)
C/C(=N\NC(=O)c1cc2c(s1)CCC(C)C2)c1cccnc1 (stereo unspecified) | 8.5%
CCOc1ccc(NC(=O)COC(=O)C2CCC(=O)N2)c([N+](=O)[O-])c1 (stereo unspecified) | -7.5%
COc1ccc(C(CC(=O)Nc2ccc(C)cc2)NC(=O)C(F)(F)F)cc1 (stereo unspecified) | 6.9%
CC(=O)OC(C)C[N+](C)(C)C (stereo unspecified) | 3.7%
O=C(NCc1ccncc1)c1ccc(NS(=O)(=O)c2cccc([N+](=O)[O-])c2)cc1 | -3%
COc1cc(NC(=O)c2ccccc2NS(=O)(=O)c2ccc(Cl)s2)cc(OC)c1 | -57.2% (active)
O=C1/C(=C\c2ccc([N+](=O)[O-])cc2)CS(=O)(=O)C/C1=C/c1ccc([N+](=O)[O-])cc1 | -101% (active)
O=C(Nc1ccc(Br)cc1)c1cc(S(=O)(=O)Nc2ccccn2)ccc1Cl | -6.3%
O=C(O)CSCC(=O)Nc1ccc(C(F)(F)F)cc1 | -4%
Cc1c(NC(=O)CN(C)CC(=O)Nc2ccc(F)c(F)c2F)c(=O)n(-c2ccccc2)n1C | 5.4%
O=C(NCC1CCCO1)c1cc2c([nH]c3ccccc32)c(-c2ccc(F)cc2)n1 (stereo unspecified) | -5.3%
COc1ccc(C(CCN(Cc2ccc(OC)c(OC)c2)C(=O)CCl)c2ccccc2)cc1 (stereo unspecified) | -76.9% (active)
O=C(Nc1nnc(SCc2ccccc2Cl)s1)c1cccc([N+](=O)[O-])c1 | -35.3%
CCOc1ccc(S(=O)(=O)NCc2ccc3c(c2)OCO3)cc1C | -0.2%
CCNC(=O)C1(C)CCCN(C(=O)c2ccc3ccccc3n2)C1 (stereo unspecified) | -5.1%
CCCNC(=O)c1c(Cl)cnn1-c1ccc(C)cc1 | 8.9%
CCn1c(SCC(=O)Nc2ccc(Br)cc2)nc2sc3c(c2c1=O)CCN(C)C3 | 9.6%
O=[N+]([O-])c1cc(S(=O)(=O)Nc2cccc(Cl)c2)ccc1N=Nc1c(O)[nH]c2ccccc12 | -80% (active)
